The values below come from PubChem BioAssay.

Active and inactive are the calls of the source. Unless noted, how the calls were made is not given here.

The nature of assay [1]: compound effects on lung adenocarcinoma cell viability – A549, calcein-AM fluorescence, 48 h, basal, profiling panel (AID 1162). Further: test concentration not given here. Conditions: higher = more signal.
Assay [2] can be described thus: compound effects on differentiated 3T3-L1 adipocyte viability – cell-based, 3T3-L1 adipocytes, calcein-AM fluorescence, 48 h, basal, profiling panel (AID 1163). Further: test concentration not given here. As to conditions: 3T3-L1 adipocytes viability, higher = more signal.
Assay [3] in a line: compound effects on hepatocellular carcinoma cell viability – HepG2, calcein-AM fluorescence, 48 h, basal, profiling panel (AID 1164). Further: test concentration not given here. Conditions: higher = more signal.
A short description of assay [4]: compound effects on multiple myeloma cell viability – MM1S, calcein-AM fluorescence, 48 h, basal, profiling panel (AID 1165). Further: test concentration not given here. Conditions: higher = more signal.
Assay [5] is described as follows: calcein-AM signal in unstimulated myeloma cells – cell-based, calcein-AM fluorescence, 48 h, PK04 Diversity Set, profiling panel (AID 1166).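 Further: cells grown under basal conditions without added stimulus; test concentration not given here.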 As to conditions: RPMI8226 myeloma viability, higher = more signal.
Assay [6] can be described thus: JC-1 mitochondrial signal, unstimulated HepG2 cells – cell-based, JC-1 fluorescence, 24 h, 100 nL compound, profiling panel (AID 1167). Further: test concentration not given here. Conditions: HepG2 mitochondrial potential, higher = more signal.
Assay [7] can be described thus: JC-1 mitochondrial signal, unstimulated adipocytes – cell-based, JC-1 fluorescence, 3T3-L1 adipocytes, 24 h, 100 nL compound, profiling panel (AID 1168). Further: test concentration not given here. Conditions: JC-1 mitochondrial fluorescence, higher = more signal, called active from +8 up or from −8 down.
A short description of assay [8]: JC-1 mitochondrial signal, unstimulated myeloma cells – cell-based, JC-1 fluorescence, RPMI8226, 24 h, 100 nL compound, profiling panel (AID 1169). Further: test concentration not given here. As to conditions: JC-1 mitochondrial potential fluorescence, higher = more signal.
The nature of assay [9]: JC-1 mitochondrial signal, unstimulated MM1S myeloma – cell-based, JC-1 fluorescence, 24 h, 100 nL compound, profiling panel (AID 1170). Further: test concentration not given here. Conditions: MM1S mitochondrial potential, higher = more signal.
A short description of assay [10]: resazurin metabolic signal in A549 cells – cell-based, resazurin fluorescence, 24 h, PK04 Diversity Set, profiling panel (AID 1171). Further: test concentration not given here. As to conditions: A549 viability, higher = more signal, called active from +8 up or from −8 down. A general note: Alamar Blue is a resazurin reagent that responds to reducing activity.
The nature of assay [11]: resazurin metabolic signal in HepG2 cells – cell-based, resazurin fluorescence, 24 h, PK04 Diversity Set, profiling panel (AID 1172). Further: test concentration not given here. As to conditions: HepG2 viability, higher = more signal.
Assay [12] in a line: budding yeast growth changes without added modifier – OD600, strain BY4716, 24 h, basal condition, primary screen (AID 1173). Conditions: S. cerevisiae BY4716 growth, OD600, 24 h; higher = more signal, called active from +8 up or from −8 down.
The nature of assay [13]: viability profiling in MM1S myeloma cells – cell-based, resazurin fluorescence, basal, 24 h, PK04 Diversity Set, profiling panel (AID 1174). Further: test concentration not given here. As to conditions: higher = more signal, called active from +8 up or from −8 down.
The target of assay [14] is Dihydroorotate dehydrogenase (quinone), mitochondrial (Plasmodium falciparum (isolate 3D7)) (UniProt Q08210). Kind of assay: inhibition of P. falciparum DHODH – biochemical, C-terminal His tag, absorbance 600 nm, primary screen (AID 1175).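 Further: recombinant parasite enzyme with a five histidine tag at its C terminus; test concentration not given here.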 As to conditions: PfDHODH enzyme, DCIP absorbance 600 nm; higher = more signal, called active from +8 up or from −8 down.
Dihydroorotate dehydrogenase (quinone), mitochondrial (Plasmodium falciparum (isolate 3D7)), sequence (Q08210 whole entry, looked up): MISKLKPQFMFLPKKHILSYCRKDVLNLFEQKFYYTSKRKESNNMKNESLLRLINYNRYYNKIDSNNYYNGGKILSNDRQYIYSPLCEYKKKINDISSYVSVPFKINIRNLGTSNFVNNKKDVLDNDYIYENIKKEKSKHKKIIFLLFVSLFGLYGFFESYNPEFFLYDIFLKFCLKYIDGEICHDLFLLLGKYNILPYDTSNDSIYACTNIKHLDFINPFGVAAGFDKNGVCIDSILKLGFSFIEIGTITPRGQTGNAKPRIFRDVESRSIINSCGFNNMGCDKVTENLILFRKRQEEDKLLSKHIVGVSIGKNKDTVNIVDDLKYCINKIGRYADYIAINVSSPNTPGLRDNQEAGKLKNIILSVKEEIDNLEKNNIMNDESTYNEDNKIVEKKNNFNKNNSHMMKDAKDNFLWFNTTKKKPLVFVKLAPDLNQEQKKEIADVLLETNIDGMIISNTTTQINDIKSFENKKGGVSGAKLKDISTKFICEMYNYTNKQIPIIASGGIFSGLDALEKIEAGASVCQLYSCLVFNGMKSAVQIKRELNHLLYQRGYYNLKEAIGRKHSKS
Assay [15] is described as follows: inhibition of PAO1 biofilm formation – strain PAO1, LB-PBS medium, absorbance 600 nm, primary screen (AID 1176). Further: test concentration not given here. As to conditions: P. aeruginosa PAO1 growth/biofilm, A600, 12 h; higher = more signal.
A short description of assay [16]: growth modulation of vineyard yeast isolate – strain RM11-1a, OD600, basal, 24 h, primary screen (AID 1177).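 Further: cultures grown under basal conditions with no added stressor; test concentration not given here.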 As to conditions: S. cerevisiae RM11-1a growth, OD600, 24 h; higher = more signal, called active from +8 up or from −8 down.
Assay [17] can be described thus: growth of efflux-deficient E. coli DRC39 – strain DRC39, OD650, 24 h, E. coli filamentation inducers, primary screen (AID 1178).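 Further: growth measured as culture turbidity by optical density at 650 nm; test concentration not given here.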 Conditions: E. coli DRC39 acrAB, higher = more signal, called active from +8 up or from −8 down.
Assay [18] can be described thus: growth of efflux-deficient E. coli DRC39 – strain DRC39, OD650, 48 h, E. coli filamentation inducers, primary screen (AID 1179).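 Further: screen aims at cell division blockers that make cells filament.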 As to conditions: E. coli DRC39 delta-acrAB growth, higher = more signal, called active from +8 up or from −8 down.
A short description of assay [19]: viability profiling in RPMI8226 myeloma cells – cell-based, resazurin fluorescence, basal, 24 h, PK04 Diversity Set, profiling panel (AID 1180).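 Further: RPMI8826 multiple myeloma cell line at 5000 cells per well; test concentration not given here.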 As to conditions: higher = more signal.
Assay [20] has as its target E3 ubiquitin-protein ligase XIAP (Homo sapiens) (UniProt P98170). Description: small molecules binding XIAP protein – biophysical, small-molecule microarray, fluorescence 635 nm, primary screen (AID 1181).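 Further: score merges 667 nm emission and signal to noise over triplicate slides.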 As to conditions: higher = more signal.

E3 ubiquitin-protein ligase XIAP (Homo sapiens), sequence (P98170 whole entry, looked up): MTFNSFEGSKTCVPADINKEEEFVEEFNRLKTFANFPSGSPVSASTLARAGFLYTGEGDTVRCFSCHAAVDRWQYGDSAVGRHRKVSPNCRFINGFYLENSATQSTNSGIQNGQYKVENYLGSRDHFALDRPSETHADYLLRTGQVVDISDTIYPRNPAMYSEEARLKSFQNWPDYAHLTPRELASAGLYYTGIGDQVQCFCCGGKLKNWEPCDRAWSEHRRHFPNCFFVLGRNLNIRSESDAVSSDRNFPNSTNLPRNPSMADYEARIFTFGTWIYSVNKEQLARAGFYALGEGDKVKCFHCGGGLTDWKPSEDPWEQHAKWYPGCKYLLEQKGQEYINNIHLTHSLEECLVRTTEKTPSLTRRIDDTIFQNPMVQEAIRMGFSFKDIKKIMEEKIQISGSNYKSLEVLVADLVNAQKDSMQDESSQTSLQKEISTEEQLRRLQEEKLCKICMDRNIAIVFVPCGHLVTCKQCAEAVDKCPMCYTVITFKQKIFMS

For the molecule `COc1cc(OC)c(C(O)C2C=CC3C(=O)N(c4ccccc4)C(=O)C3N2Nc2ccccc2F)cc1Br` (stereo not given), the z-score is -1.06 in assay [1]; -1.41 in assay [2]; 0.302 in assay [3]; -0.303 in assay [4]; -0.308 in assay [5]; -2.04 in assay [6]. Also, the z-score in assay [7] is -1.17 (inactive); in assay [8] it was 0.26; in [9], -0.645; in assay [10], -0.568 (inactive); in assay [11], -0.384; in assay [12], -1.22 (inactive). Moreover, the z-score in assay [13] was -0.898 (inactive); in assay [15] it was 1.32 (inactive); in assay [16], 0.298 (inactive); in assay [17] it was -0.529 (inactive); in [18], -0.595 (inactive); in assay [19] it was -2.08. For the same molecule, the composite z-score in assay [14] was -0.92 (inactive); in [20], 0.0245.

Turning to `NCCCC[C@@H]1NC(=O)[C@H]2C[C@@H](C(=O)O)[C@@H](c3cccc(OCCO)c3)N2C1=O`, the z-score in [1] is -0.917; in [2], -0.61; in assay [3], 0.274; in assay [4], -1.81; in assay [5] it was 0.0324; in assay [6] it was -2.23. The z-score in assay [7] was 0.0425 (inactive); in assay [8], -0.392; in [9], -0.658; in assay [10], 0.506 (inactive); in assay [11], -0.578; in assay [12], -0.0349 (inactive). Moreover, the z-score was 0.152 (inactive) in assay [13]; 0.628 (inactive) in [15]; 1.08 (inactive) in assay [16]; 0.191 (inactive) in [17]; -0.28 (inactive) in assay [18]; -0.438 in assay [19]. For the same molecule, the values for the composite z-score in assay [14] and in [20] were -6.64 (inactive) and 0.201, respectively.

Regarding `O=C1O[C@@H](c2ccccc2)[C@@H](c2ccccc2)N2[C@@H](c3ccc(OCCO)cc3)[C@]3(C(=O)Nc4ccc(C#CCCO)cc43)[C@@H](C(=O)Nc3nc4ccccc4s3)[C@H]12`, the z-score in [1] was 0.0652; in [2], 0.794; in [3], -0.354; in assay [4], -0.267; in assay [5] it was -0.0767; in assay [6] it was -3.09. Further, the z-score in assay [7] is 1.57 (inactive); in [8] it was -1.06; in assay [9], -1.49; in assay [10] it was 1.58 (inactive); in assay [11], 1.44; in assay [12], 0.799 (inactive). Moreover, the z-score in assay [13] is 1 (inactive); in assay [15], 0.89 (inactive); in assay [16] it was 0.25 (inactive); in assay [17] it was 0.042 (inactive); in [18], -0.366 (inactive); in assay [19], 1.51. The composite z-score is -0.812 (inactive) in assay [14] and 0.0225 in assay [20].

Turning to `COc1ccc(NC(=O)O[C@H]2[C@H](OC(=O)Nc3ccc4c(c3)OCO4)[C@H](OC(=O)Nc3ccc4c(c3)OCO4)[C@@H](OC)O[C@@H]2CO)cc1`, the z-score in assay [1] is -0.798; in assay [2], 0.568; in assay [3] it was -0.54; in assay [4], -0.714; in assay [5] it was -0.983; in [6], -0.0127. Besides, the z-score in assay [7] is -0.213 (inactive); in assay [8], -0.685; in assay [9] it was -1.19; in assay [10] it was -0.339 (inactive); in assay [11], -0.637; in assay [12], 1.41 (inactive). Besides, the z-score in assay [13] is -0.366 (inactive); in assay [15] it was 0.826 (inactive); in assay [16] it was 1.88 (inactive); in assay [17], 0.677 (inactive); in [18] it was 0.18 (inactive); in [19], -0.686. Moreover, the composite z-score in assay [14] is 0.229 (inactive); in [20], 0.52.

Turning to `C=CCC(OC(C)=O)[C@@H]1[C@@H](N(Cc2ccc(-c3cccc(C(F)(F)F)c3)o2)C(=O)Cc2ccc(F)cc2)c2cc(OCCCO)ccc2N1C(=O)c1ccc2ccccc2n1` (stereo not given in full), the z-score in assay [1] is 0.0993; in assay [2] it was 0.639; in assay [3], 0.722; in assay [4], -0.911; in assay [5], -0.733; in assay [6], 2.09. For the same molecule, the z-score in assay [7] was 0.484 (inactive); in assay [8], -0.134; in [9], 0.143; in assay [10], 0.14 (inactive); in assay [11], 0.286; in assay [12] it was 0.441 (inactive). For the same molecule, the z-score in assay [13] was 0.229 (inactive); in assay [15], 0.927 (inactive); in assay [16], -0.116 (inactive); in assay [17], -0.36 (inactive); in assay [18], -0.15 (inactive); in assay [19] it was -0.128. In addition, the composite z-score in assay [14] is -0.235 (inactive); in [20] it was 0.0454.

For the molecule `COc1ccc(NN2C(C(O)c3ccc(OC)cc3)C=CC3C(=O)N(C4CCCCC4)C(=O)C32)cc1` (stereo not given), the z-score was -0.285 in [1]; -1.29 in [2]; 1.24 in assay [3]; 0.764 in assay [4]; -0.512 in assay [5]; -0.126 in [6]. Moreover, the z-score was 0.0238 (inactive) in assay [7]; 0.417 in assay [8]; -1.44 in assay [9]; 0.965 (inactive) in [10]; 1.52 in assay [11]; -0.365 (inactive) in assay [12]. Also, the z-score in assay [13] is 0.363 (inactive); in assay [15] it was 1.05 (inactive); in assay [16], 0.107 (inactive); in assay [17] it was -0.447 (inactive); in assay [18], 0.703 (inactive); in assay [19] it was 0.346. The composite z-score in [14] is -0.809 (inactive); in [20] it was 0.229.

As to `COc1ccc([Si](C)(C)[C@H]2[C@H](CCn3cc([C@H](O)c4ccccc4)nn3)O[C@@]3(C(=O)N(c4ccccc4)c4ccccc43)[C@@H]2C)cc1`, the z-score in assay [1] is -0.13; in assay [2], 0.885; in [3], -1.31; in assay [4] it was -0.54; in assay [5], -3.18; in assay [6], 1.63. The z-score was 0.291 (inactive) in [7]; -0.932 in assay [8]; -0.794 in assay [9]; -0.853 (inactive) in assay [10]; 0.378 in assay [11]; 0.885 (inactive) in assay [12]. For the same molecule, the z-score is -1.82 (inactive) in [13]; 0.131 (inactive) in assay [15]; 2.12 (inactive) in [16]; 0.346 (inactive) in assay [17]; 0.0139 (inactive) in assay [18]; -1.34 in assay [19]. Besides, the composite z-score was 0.413 (inactive) in assay [14] and -0.316 in assay [20].

Turning to `NC(=O)NCC#Cc1ccc2c(c1)[C@]1(C(=O)N2)[C@H](C(=O)N2CCCCCCC2)[C@H]2C(=O)O[C@H](c3ccccc3)[C@H](c3ccccc3)N2[C@@H]1c1ccc(O)cc1`, the z-score in assay [1] is -0.491; in assay [2] it was -0.542; in assay [3] it was -0.0358; in assay [4] it was -0.499; in [5] it was -0.193; in [6], -1.98. Moreover, the z-score in [7] is -0.35 (inactive); in [8], -0.981; in [9] it was 0.0512; in assay [10], -0.0116 (inactive); in assay [11], 0.0542; in assay [12], 0.319 (inactive). Also, the z-score in assay [13] is 0.678 (inactive); in assay [15], 1.92 (inactive); in assay [16], 0.0562 (inactive); in assay [17] it was 0.271 (inactive); in assay [18] it was -0.194 (inactive); in assay [19], -0.018. In addition, the composite z-score is 0.246 (inactive) in assay [14] and 0.751 in assay [20].
